Screens as filed in PubChem BioAssay.
GLP-1R inv ag = qHTS of GLP-1 Receptor Inverse Agonists (Inhibition Mode). Glucagon-like peptide 1 receptor (Homo sapiens), P43220. HEK293 GLP-1R CRE-luciferase, luminescence, 24 h; GLP-1R form is constitutively active. Potency, µM (titrated, usually from 38.3 µM), for inactives: at the highest dose activity change, negative = inhibition, hits mostly inhibitors. hit rate 1.6% among 410,000; further: potency means the concentration at half of the fitted maximal effect; on the % scale 0 is the no-effect control and ±100 the full control effect; nearly all actives have a fitted effect of over 55% in size
Target sequence (P43220 whole entry, looked up): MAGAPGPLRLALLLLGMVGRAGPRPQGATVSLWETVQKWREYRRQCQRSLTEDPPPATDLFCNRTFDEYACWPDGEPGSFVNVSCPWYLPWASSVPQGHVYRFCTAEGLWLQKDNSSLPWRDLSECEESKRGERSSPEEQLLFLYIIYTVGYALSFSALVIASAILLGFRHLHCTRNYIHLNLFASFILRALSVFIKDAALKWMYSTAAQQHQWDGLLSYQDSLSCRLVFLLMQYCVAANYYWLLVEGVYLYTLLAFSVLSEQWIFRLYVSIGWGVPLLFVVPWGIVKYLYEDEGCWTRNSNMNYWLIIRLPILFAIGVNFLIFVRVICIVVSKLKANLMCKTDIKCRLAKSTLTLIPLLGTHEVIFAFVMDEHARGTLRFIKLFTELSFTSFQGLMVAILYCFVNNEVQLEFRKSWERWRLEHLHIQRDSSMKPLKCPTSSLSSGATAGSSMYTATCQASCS
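Cells are plated, allowed 12 hours at 37 deg C, then treated with compounds for 24 hr before luciferase detection reagent is added and luminescence is read after 12 min at room temperature. The HEK293 line carries constitutively active GLP-1R with a cAMP-responsive reporter.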
GLP1R cytotox = qHTS of GLP-1 Receptor Inverse Agonists: Cytotox Screen | HEK293 cAMP-luciferase reporter cells, luminescence, 24 h | Potency, µM (titrated, usually from 38.3 µM), for the others: top-dose activity change, negative = inhibition, hits mostly inhibitors | hit rate 0.13% among 410,000 | AID 624418, 2012;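 further: loss of luciferase light is scored as toxicity; potency means the concentration at half of the fitted maximal effect; on the % scale 0 is the no-effect control and ±100 the full control effect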
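Luminescence readout: signal drop marks cytotoxicity. Plated cells grew 12 h at 37 °C, 5% CO2, received 23 nL compound for 24 h, then got luciferase reagent, read after 12 min at RT.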
TRPML1 ag = qHTS for Agonists of the Human Mucolipin Transient Receptor Potential 1 (TRPML1). activation, % (test concentration not listed). Mucolipin-1 (Homo sapiens), Q9GZU1. hit rate 0.12% among 410,000. TRPML1-expressing cells, Ca2+ dye fluorescence, FDSS; in the data active means activation above about 50%; inconclusive means mostly about 30% to 49%; further: 0% is about no effect
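Cells: TRPML1-DL, 1X Tet inducer, ~16 h at 37 degrees C/5% CO2. Dye: ABD Ca8 no-wash + quencher, 45-90 min RT. Read: 10 s baseline, compound add, 110 s agonist phase; 54-4 EC80 (4uM final), 110 s antagonist phase.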
GLP1R ag = qHTS of GLP-1 Receptor Agonists. Potency, µM (top dose mostly 45.6 µM), without a hit: at the highest dose activation, usual class: activators. AID 624172, 2012. Glucagon-like peptide 1 receptor (Homo sapiens), P43220. HEK293 GLP-1R CRE-luciferase, luminescence, 4-6 h; cells express a hypersensitive GLP-1R form. hit rate 0.007% among 380,000; further: potency means the concentration at half of the fitted maximal effect; % of control where 0% means no effect
TRPML1 inh = qHTS for Inhibitors of the Human Mucolipin Transient Receptor Potential 1 (TRPML1) | TRPML1-inducible cells, Ca2+ dye fluorescence, FDSS; stronger effect = lower value; inhibition of EC80 agonist-evoked calcium signal | activity change, negative = inhibition, % (concentration not given with the values) | hit rate 0.02% among 390,000 | AID 624415, 2012; in the data active means activity change below about -50%; inconclusive means between about -30% and that limit;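 further: stimulus is agonist 54-4 at its EC80 concentration; on the % scale 0 is the no-effect control and ±100 the full control effect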
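TRPML1-DL cells, Tet-induced overnight (~16 h, 37 °C) at 1,500 cells/well, were loaded with Ca8 no-wash dye plus quencher for 45-90 min at room temperature. Compounds were pinned during FDSS kinetic reading; agonist 54-4 at EC80 (4 uM final) then added.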
* = called active by the depositor; ? = inconclusive; / = no result given. This is a sample that favours compounds with a hit; in the whole collection about 1.8% have one here. Unless noted, the call rests on the fitted dose curve; in most records, active means well fitted curve in the direction sought with a large enough effect; inconclusive means small, poorly fitted or top-dose-only effect, or another doubt; inactive means no such curve, though single readings can be large; an effect the other way counts as inactive or inconclusive.

SMILES	GLP-1R inv ag	GLP1R cytotox	TRPML1 ag	GLP1R ag	TRPML1 inh
O=C1/C(=C/c2ccc(N3CCCC3)cc2)NC(=S)N1C1CC1	2.8%	-2.4%	50.1*	1.6%	-8.5
N#Cc1cc(Cl)c(N2CCOCC2)cc1C#N	40.1%	-6.5%	4.3	4.6%	1.3
O=C(CCNC(=O)Cn1ccc2ccccc2c1=O)NCCCN1CCN(c2ccc(F)cc2)CC1	-17.7%	0.3%	-1.3	-11.7%	3.2
Cc1ccccc1CN1C(=O)/C(=C\c2ccc(C(=O)NCCN3CCOCC3)cc2)Sc2ccccc21	11.2µM*	39.1%	0.2	-2.0%	-10.0
COc1cccc(-c2ccc(NC(=O)C3CCCN(Cc4cccc(C)n4)C3)cc2)c1 (configuration not stated)	?	?	-0.8	17.3%	32.5
O=C(Nc1ccc([N+](=O)[O-])cc1)C(=O)Nc1cccc(C(=O)O)c1	1.12µM*	-15.2%	-1.0	-14.8%	24.9
O=C(CC1C(=O)N(c2ccccc2)C(=S)N1c1ccccc1)c1ccc(Br)cc1 (configuration not stated)	11.2µM*	0.9%	3.0	8.7%	28.9
CC(C)(C)CC(C)(C)c1ccc(O)c(CN2CCN(CCC#N)CC2)c1	11.2µM*	-24.0%	-0.8	3.5%	6.1
COc1ccc(OCC(O)CNC(C)c2ccccc2)cc1 (configuration not stated)	-24.4%	4.5%	1.6	2.8%	-16.0
C=CCOc1ccc(C=CC(=O)c2c(O)c(OC)c(OC)c(OC)c2OC)cc1	7.94µM*	-17.1%	3.4	-8.7%	-13.8
CC(C)CNC(=O)Nc1cc(C(=O)NCc2ccc(C(C)C)cc2)ccc1N1CCCC1	-19.3%	-0.7%	1.8	/	16.4
CCN(CC)CCCN=Cc1c(O)n(-c2c(C)cccc2C)c(=O)c2ccccc12	?	1.0%	1.1	-3.0%	4.8
C=C1CC2(OC1=O)c1ccccc1CCc1ccccc12	?	10µM*	1.4	-16.6%	64.7
Oc1ccc(-c2nc3ccccc3nc2-c2ccccc2)cc1	3.98µM*	-29.7%	0.4	24.2%	10.3
Cc1ccc(NC(=O)[C@@H](c2ccccc2)N2Cc3ccccc3C2=O)cc1F	10µM*	-7.3%	1.1	-4.1%	3.9
N#CCCN1CCN(Cc2cc(-c3ccccc3)ccc2O)CC1	0.0%	-13.6%	-0.1	-9.3%	28.1
COc1ccc(C(CNC(=O)COc2ccc(F)cc2Cl)N2CCCCC2)cc1 (configuration not stated)	-13.7%	-22.9%	-0.5	1.3%	3.8
COc1cc2ncc3c(-c4ccccc4)nn(CC(=O)NC4CCCCC4)c3c2cc1OC	-3.4%	1.2%	0.7	/	-1.7
COc1ccc(/C=C2\CN(Cc3ccccc3)C/C(=C\c3ccc(OC)c(O)c3)C2=O)cc1O	8.91µM*	?	3.2	-9.4%	12.8
O=C(COc1ccccc1C(=O)Nc1ccccc1)Nc1ccc2ccccc2c1	/	/	0.0	/	/
CSCCC1NC(=S)N(Cc2ccccc2)C1=O (configuration not stated)	10µM*	-22.7%	/	18.6%	/
Cc1ccc(-c2cnc3n2CCCCC3)cc1	?	?	2.6	-3.4%	-6.1
Cc1c(N=C/C=C2/N(C)c3ccccc3C2(C)C)c(=O)n(-c2ccccc2)n1C	?	?	0.1	?	-0.8
COc1ccccc1C(=O)Nc1c(C(=O)N(CCN(C)C)Cc2ccco2)oc2ccccc12	?	?	0.2	21.6%	11.7
Oc1ccccc1-c1cc(-c2ccco2)[nH]n1	-18.2%	-8.1%	0.4	-9.4%	-14.7
SMILES	GLP-1R inv ag	GLP1R cytotox	TRPML1 ag	GLP1R ag	TRPML1 inh
C/C(=N\NC(=O)C(C)n1nc(C)c([N+](=O)[O-])c1C)c1ccccc1O (configuration not stated)	?	3.16µM*	-0.7	1.4%	-0.1
Cc1csc2nc(COC(=O)c3cccc(NC(=O)COc4ccccc4Cl)c3)cc(=O)n12	-8.1%	-13.1%	2.3	/	7.7
CCOc1ccc(NC(=O)CNc2cccc(S(=O)(=O)N3CCCCCC3)c2)cc1OCC	10µM*	-21.2%	-1.7	2.8%	37.5
COC(=O)C1=C(C)N(Cc2ccccc2)C(=S)N[C@H]1c1ccccc1	?	2.4%	64.6*	-1.0%	-22.5
C=C(C1=CCN(S(=O)(=O)C(C)(C)C)[C@@H]1CCO)c1ccccc1	7.94µM*	1.9%	0.5	-1.3%	39.9
CCOc1ccc(N(CC(=O)NC2CC3CCC2C3)S(=O)(=O)c2ccccc2)cc1 (configuration not stated)	17.7%	-3.5%	4.0	0.6%	-5.7
Cc1cccc(N2CCN(C(=O)C3CCN(S(=O)(=O)c4cccs4)CC3)CC2)c1C	?	-13.1%	0.5	/	-1.8
NC(=O)CSc1nnc(-c2ccccn2)n1Cc1ccco1	2.2%	5.2%	-0.8	-0.4%	9.4
CCCC(NCC(O)COc1ccc(-c2ccccc2)cc1)c1ccccc1 (configuration not stated)	12.6µM*	?	0.6	-6.2%	2.1
NS(=O)(=O)c1ccc(NC(CNS(=O)(=O)c2ccccc2)c2ccccc2)cc1 (configuration not stated)	?	-13.5%	-0.5	-0.7%	-2.0
O=C(NCCc1csc(-c2ccc(C(F)(F)F)cc2)n1)c1ccc(F)c(F)c1	10µM*	-11.9%	1.9	-2.1%	1.6
COc1ccc(CCNCC(=O)Nc2ccc(C)c(S(=O)(=O)N(C)C)c2)cc1OC	2.0%	-3.5%	0.3	-0.1%	-6.7
Cc1ccc(NC(CNS(=O)(=O)c2ccc(Cl)cc2)c2ccccc2)cc1 (configuration not stated)	?	5.6%	5.9	-25.6%	7.4
CC(C)CCOc1ccc(C(=O)NCC(c2ccco2)N(C)C)cc1 (configuration not stated)	7.94µM*	-2.3%	1.0	17.4%	31.2
CCN1CCN(CCNC(=O)c2ccc3c(c2)N(Cc2ccc(F)cc2)C(=O)/C(=C/c2ccccc2)S3)CC1	10µM*	?	2.7	-0.4%	1.8
Cc1[nH]c2ccccc2c1CCNS(=O)(=O)c1ccc(S(N)(=O)=O)cc1	-21.1%	11.3%	-0.3	7.4%	-9.0
CCN1C(=O)c2ccccc2Sc2ccc(C(=O)NCCCN3CCCCC3)cc21	12.6µM*	-24.3%	0.5	-3.5%	23.7
